Assay [1] deals with Cytochrome P450 1A2 (Homo sapiens) (UniProt P05177). Description: p450-cyp1a2 (AID 410; calls by dose curve; note: potency is the fitted concentration of half-maximal effect;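 for activity change, negative = inhibition: -100% = full effect of reference inhibitor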). A digest of the protocol: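 Luminescent readout of luciferin formed from Luciferin-ME by human CYP1A2; data normalized against complete inhibition by 57 uM furafylline. Enzyme 20nM, substrate 100uM at Km, 100mM KPO4 buffer, 60 min reaction at room temperature.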
Assay [2] addresses Glucocorticoid receptor (Homo sapiens) (UniProt P04150). In words: GR-GFP Redistribution (AID 450;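 active = compounds whose dose series gives a full or clear partial fitted curve of increased nuclear translocation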; note: potency is the fitted concentration of half-maximal effect). Conditions: U2OS GR-GFP nuclear translocation, laser cytometry, 2 h.
Assay [3] has the same target. Description: GR-EFC Redistribution (AID 451; calls by dose curve; note: potency is the fitted concentration of half-maximal effect). Conditions: CHO-K1 GR-EFC translocation, beta-gal luminescence, 2 h. A digest of the protocol:
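CHO-K1 cells expressing nuclear EA and GR-ED fragments of b-gal; compounds titrated up to 46 uM final, 2 h at 37 C. GR nuclear translocation read as complemented b-gal luminescence after 1 h RT detection.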

Assay [4] deals with Mitogen-activated protein kinase 10 (Mus musculus) (UniProt Q61831). In words: JNK3 AlphaScreen Assay (AID 530; active = well fitted curve in either direction with a large enough effect, not every such curve was filed as active;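 note: kinase came from lysate of stimulated human HepG2 cells; signal reports phosphorylation of biotinylated GST-cJun 1-79 at Ser73 with 10 µM ATP; % is set by controls: 0 for no effect and ±100 for the full control effect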). The essentials: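 Pre-activated (IL-1β/TNFα) JNK3 in HepG2 lysates phosphorylates biotin-GST-cJun(1-79), 10 uM ATP; anti-phospho-cJun(Ser73) AlphaScreen read at room temperature, pH 7.6 Tris buffer. Compounds pre-incubated 15 min as titrations.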
Assay [5] addresses 3',5'-cyclic-AMP phosphodiesterase 4B (Homo sapiens) (UniProt Q07343). In words: qHTS Assay for Inhibitors of PDE-IV (AID 607; active = well fitted activation curve with a large enough effect in the main read-out, with a control signal flat, not every such curve was filed as active; note: % of control where 0% means no effect). The essentials: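 The readout is membrane depolarisation from a cAMP-sensing CNG channel, detected with a potential dye at ex 535/em 590. Cells were HEK293-derived (endogenous PDE-IV) at 1000 cells/well, titrated up to 22.9 uM final.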
The nature of assay [6]: qHTS Assay for Lipid Storage Modulators (AID 1519; calls by dose curve). Conditions: Drosophila S3 cells, BODIPY lipid droplet/cell ratio, laser cytometry, cells loaded with oleic acid. A digest of the protocol: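 Cells seeded at 5,000 per well were treated with compounds over a concentration series and loaded with oleic acid (400 uM, as added). Lipid droplet fluorescence (488 nm excitation, 500-530 nm channel) was read by laser-scanning cytometry and normalized to 20 uM Triacsin C.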

Assay [7] has as its target Ubiquitin carboxyl-terminal hydrolase 1 (Homo sapiens) (UniProt O94782). Description: Inhibitors of USP1/UAF1: Pilot qHTS (AID 504865).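 Note: rhodamine fluorescence freed from ubiquitin-rhodamine substrate followed over time; top concentration of the series differs between compounds; % is set by controls: 0 for no effect and ±100 for the full control effect; nearly all actives have a fitted effect of over 35% in size.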 A digest of the protocol:
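In 50mM HEPES pH 7.8 containing 0.5mM EDTA, 1mM TCEP, 0.1 mg/ml BSA and 0.01% Tween-20, 1nM USP1/UAF1 is exposed to compound for 15 min, then Ub-Rho (150nM final) is added and fluorescence is read over time.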
A general note: In qHTS, concentration-response curves come from the screen itself.

For assay [8], the target named is DNA dC->dU-editing enzyme APOBEC-3G (Homo sapiens) (UniProt Q9HC16). Description: qHTS for inhibitors of Vif-A3G interactions: Validation (AID 588379). Note: 0% is about no effect. A digest of the protocol: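 HeLa cells stably expressing Vif and A3G-eYFP, 700 cells/well, incubated overnight at 37 deg C, then exposed to compound overnight at 37 deg C. Inhibition of Vif-mediated degradation read as increased yellow fluorescence (Ex 488/Em 500-530) by laser-scanning cytometry.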

The subject of assay [9] is Zika virus NS2B-NS3 protease. Description: Primary screen GU AMC qHTS for Zika virus inhibitors (AID 1347154).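 Note: 0% = no-inhibitor control and -100% = no-enzyme control; nearly all actives have a fitted effect of over 70% in size.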 A digest of the protocol:
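Unlinked Zika NS2B hydrophilic domain–NS3 protease complex at 25 nM in 10 mM Tris-HCl pH 8.0, 0.01% Tween 20, with an AMC peptide substrate. Fluorescence change (340/450 nm) over 15 min at room temperature, normalized to controls, fitted to 4-parameter Hill.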

Assay [10] can be described thus: Primary qHTS for small molecule stabilizers of the endoplasmic reticulum resident proteome: Secreted ER Calcium Modulated Protein (SERCaMP) assay (AID 1508630). Note: % is set by controls: 0 for no effect and ±100 for the full control effect. The essentials: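 GLuc-SERCaMP-expressing SH-SY5Y cells, pretreated 16 h with compound, are challenged with thapsigargin to empty ER calcium stores; after 4 h, coelenterazine is added directly to the medium and luminescence is imaged.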

Assay [11] deals with Cytochrome P450 2D6 (Homo sapiens) (UniProt P10635). In words: qHTS Assay for Inhibitors and Substrates of Cytochrome P450 2D6 (AID 891). Note: potency is the fitted concentration of half-maximal effect; nearly all actives have a fitted effect of over 60% in size. A digest of the protocol:
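Human CYP2D6 (5 nM) with 30 uM Luciferin-ME EGE (at Km) in 100 mM KPO4, compound preincubated 10 min, then NADPH regeneration system for 60 min at room temperature. Luciferin read by luminescence; normalized to 1.43 uM quinidine.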

In assay [12] the target is Cytochrome P450 2C9 (Homo sapiens) (UniProt P11712). In words: qHTS Assay for Inhibitors and Substrates of Cytochrome P450 2C9 (AID 883). Note: potency is the fitted concentration of half-maximal effect; nearly all actives have a fitted effect of over 60% in size. A digest of the protocol:
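10nM CYP2C9 + 100uM Luciferin-H (=KM), 25mM KPO4; cpd 10 min 37C; NADPH regen, 60 min 37C; stop/detect with P450 Glo-Buffer 20 min; luminescence. Norm. to 57uM sulphaphenazole as full inhibition.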

A short description of assay [13]: AP1 Signaling Pathway (AID 357; active = well fitted curve in either direction with a large enough effect, not every such curve was filed as active;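 note: ME-180 reporter cells stimulated with EGF at its EC50 level; % is set by controls: 0 for no effect and ±100 for the full control effect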). To be noted: ME-180 AP-1-bla reporter, EGF-induced, beta-lactamase ratio, 5 h; at 38 µM (top of the series). A digest of the protocol:
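A ratiometric CCF4 readout (405 nm excitation; 460 and 530 nm emission) quantified AP-1-driven beta-lactamase in ME-180 cells after 5 h with compound and EC50 EGF; AC50 values were derived for activators and inhibitors.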

A short description of assay [14]: Stat Signaling Pathway (AID 446; active = well fitted curve in either direction with a large enough effect, not every such curve was filed as active;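 note: ME-180 cervical cancer cells given 40 pM IL-6 alongside compound; SIE-controlled beta-lactamase reporter measured as 460/530 nm FRET emission ratio; % is set by controls: 0 for no effect and ±100 for the full control effect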). Conditions: ME-180 SIE beta-lactamase reporter, IL-6 stimulated, 5 h. The essentials: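 Screening format detects activators and inhibitors alike: ME-180 SIE-bla cells stimulated at 40 pM IL-6 for 5 hrs with compound, then dual-emission beta-lactamase read at 405 nm excitation.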
The target in assay [15] is Cytochrome P450 3A4 (Homo sapiens) (UniProt P08684). Description: qHTS Assay for Activators of Cytochrome P450 3A4 (AID 885). Note: nearly all actives have a fitted effect of over 65% in size. The essentials:
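Steps: enzyme/substrate mix dispensed; compound added, 10 min RT; NADPH regeneration solution added, 60 min RT; luciferin detection buffer stops reaction; 20 min later luminescence measured.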

Assay [16] can be described thus: qHTS Assay for Identification of Small Molecule Agonists for Thrombopoietin (TPO) Signaling Pathway (AID 917). Note: % is set by controls: 0 for no effect and ±100 for the full control effect. The essentials:
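Luminescence from a Glycoprotein IIb promoter–driven luciferase reporter served as read-out in murine Ba/F3 cells carrying the human TPO receptor. Cells, deprived of IL-3 overnight, received compounds with 26 pM TPO and were incubated 24 hrs at 37 C.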

The target of assay [17] is Pyruvate kinase (Leishmania mexicana) (UniProt Q27686). Description: qHTS Validation Assay for Inhibitors of Leishmania Mexicana Pyruvate Kinase (AID 945).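 Note: 0% = DMSO only neutral control wells.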 A digest of the protocol:
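Read-out: luminescence from PKLight stop/detection reagent, data normalized to DMSO. Reaction: 0.2 nM E451W LmPYK, 0.5 mM PEP, 0.1 mM ADP, pH 7.2, 1 h room temperature.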

Assay [18] concerns the target Pyruvate kinase PKM (Homo sapiens) (UniProt P14618). In words: qHTS Assay for Activators of Human Muscle Pyruvate Kinase (AID 954; active = well fitted curve in the direction sought with a large enough effect, not every such curve was filed as active;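 note: 0% = uninhibited enzyme and -100% = no enzyme or full thiadiazolimine inhibition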). The essentials: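 Reaction: 0.1 nM purified PKM2 with 0.5 mM phosphoenolpyruvate and 0.1 mM ADP, room temperature, 1 h. Readout: luciferase-based ATP luminescence after stop reagent. Activators judged against a 0.3 nM enzyme column.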

Assay [19] addresses alpha-glucosidase (Oryza sativa, rice) (UniProt Q653V4). In words: Counterscreen for Glucocerebrosidase Inhibitors: qHTS Assay for Rice alpha-Glucosidase at pH 5.0 (AID 997).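 Note: 0% = full activity with enzyme and -100% = basal without enzyme.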 The essentials: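 Rice alpha-glucosidase (4 nM final) with 400 uM 4-methylumbelliferyl-alpha-D-glucopyranoside in citrate buffer pH 5.0, 20 min at room temperature, stopped at pH 10; fluorescence 365/440 nm, compounds 0.7 nM–77 uM, AC50 from Hill fits.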
For orientation: A counterscreen serves to expose hits that act by an unwanted route or on another target.

The mark [20] stands for this setting: measured here: cell count channel max response.
The mark [21] stands for this setting: measured here: lipid channel max response.

Each structure is given as a SMILES string. Several values for one entry are separate records, joined by “and”; a condition that tells them apart may be missing. Equal entries are not always repeated. Inconclusive results are not listed. Activity calls are given as the source filed them. Unless noted, calls come from the whole dose curve; as a rule, active = well fitted curve in the direction sought with a large enough effect; inconclusive = small, poorly fitted or top-dose-only effect, or another doubt; inactive = no such curve, though single readings can be large; an effect the other way counts as inactive or inconclusive. Some results are limits rather than exact numbers.

Data on seven compounds can be found in PubChem BioAssay (NCATS).

Sequence of DNA dC->dU-editing enzyme APOBEC-3G (Homo sapiens) (Q9HC16 whole entry, looked up): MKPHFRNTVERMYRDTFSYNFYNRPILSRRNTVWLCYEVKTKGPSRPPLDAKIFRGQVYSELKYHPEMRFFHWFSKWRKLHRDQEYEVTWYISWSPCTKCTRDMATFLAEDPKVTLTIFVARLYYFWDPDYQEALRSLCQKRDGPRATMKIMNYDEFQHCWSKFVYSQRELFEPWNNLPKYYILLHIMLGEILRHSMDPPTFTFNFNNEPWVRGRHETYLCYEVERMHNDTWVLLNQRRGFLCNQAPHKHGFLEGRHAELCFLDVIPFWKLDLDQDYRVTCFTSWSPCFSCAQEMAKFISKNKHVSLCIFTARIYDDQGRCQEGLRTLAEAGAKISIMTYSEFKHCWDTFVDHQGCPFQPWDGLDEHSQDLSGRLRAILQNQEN
Sequence of Ubiquitin carboxyl-terminal hydrolase 1 (Homo sapiens) (O94782 whole entry, looked up): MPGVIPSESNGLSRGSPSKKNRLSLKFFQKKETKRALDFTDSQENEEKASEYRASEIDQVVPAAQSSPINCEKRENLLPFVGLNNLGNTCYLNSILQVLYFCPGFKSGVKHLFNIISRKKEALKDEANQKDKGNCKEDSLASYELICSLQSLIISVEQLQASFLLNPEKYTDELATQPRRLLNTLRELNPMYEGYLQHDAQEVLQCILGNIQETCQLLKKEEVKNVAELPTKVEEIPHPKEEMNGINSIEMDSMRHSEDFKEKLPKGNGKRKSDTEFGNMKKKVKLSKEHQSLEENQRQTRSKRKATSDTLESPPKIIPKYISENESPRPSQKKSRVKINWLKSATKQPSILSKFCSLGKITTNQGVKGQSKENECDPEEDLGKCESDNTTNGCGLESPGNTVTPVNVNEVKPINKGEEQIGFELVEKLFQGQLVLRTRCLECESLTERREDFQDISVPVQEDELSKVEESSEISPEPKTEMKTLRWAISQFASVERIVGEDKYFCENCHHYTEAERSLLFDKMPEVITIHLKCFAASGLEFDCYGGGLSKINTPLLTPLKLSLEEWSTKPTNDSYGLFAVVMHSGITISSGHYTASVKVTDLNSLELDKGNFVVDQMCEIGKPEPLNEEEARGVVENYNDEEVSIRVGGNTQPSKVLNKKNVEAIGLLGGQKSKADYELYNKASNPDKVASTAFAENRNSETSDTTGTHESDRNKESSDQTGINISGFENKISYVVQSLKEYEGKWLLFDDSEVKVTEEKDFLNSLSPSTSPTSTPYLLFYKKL
Sequence of 3',5'-cyclic-AMP phosphodiesterase 4B (Homo sapiens) (Q07343 whole entry, looked up): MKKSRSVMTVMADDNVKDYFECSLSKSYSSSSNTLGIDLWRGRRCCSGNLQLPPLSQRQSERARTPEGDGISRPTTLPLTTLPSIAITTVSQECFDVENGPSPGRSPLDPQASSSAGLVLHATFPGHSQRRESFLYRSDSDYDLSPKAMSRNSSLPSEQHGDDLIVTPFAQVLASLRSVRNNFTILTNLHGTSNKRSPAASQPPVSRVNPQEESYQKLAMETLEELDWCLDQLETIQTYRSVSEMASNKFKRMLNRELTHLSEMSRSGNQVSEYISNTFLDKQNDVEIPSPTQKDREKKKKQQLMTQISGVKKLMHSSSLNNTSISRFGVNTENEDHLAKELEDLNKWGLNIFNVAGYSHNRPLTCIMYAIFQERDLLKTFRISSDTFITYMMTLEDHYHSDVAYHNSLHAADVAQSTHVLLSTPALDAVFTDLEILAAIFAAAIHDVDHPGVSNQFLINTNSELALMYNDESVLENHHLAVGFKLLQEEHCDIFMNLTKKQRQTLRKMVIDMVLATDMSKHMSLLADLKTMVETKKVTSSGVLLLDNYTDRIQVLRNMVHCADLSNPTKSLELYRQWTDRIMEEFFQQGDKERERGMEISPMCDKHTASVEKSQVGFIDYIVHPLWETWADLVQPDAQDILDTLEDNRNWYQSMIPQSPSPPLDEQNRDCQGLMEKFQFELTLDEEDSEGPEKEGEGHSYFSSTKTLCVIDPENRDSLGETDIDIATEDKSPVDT
Sequence of Cytochrome P450 1A2 (Homo sapiens) (P05177 whole entry, looked up): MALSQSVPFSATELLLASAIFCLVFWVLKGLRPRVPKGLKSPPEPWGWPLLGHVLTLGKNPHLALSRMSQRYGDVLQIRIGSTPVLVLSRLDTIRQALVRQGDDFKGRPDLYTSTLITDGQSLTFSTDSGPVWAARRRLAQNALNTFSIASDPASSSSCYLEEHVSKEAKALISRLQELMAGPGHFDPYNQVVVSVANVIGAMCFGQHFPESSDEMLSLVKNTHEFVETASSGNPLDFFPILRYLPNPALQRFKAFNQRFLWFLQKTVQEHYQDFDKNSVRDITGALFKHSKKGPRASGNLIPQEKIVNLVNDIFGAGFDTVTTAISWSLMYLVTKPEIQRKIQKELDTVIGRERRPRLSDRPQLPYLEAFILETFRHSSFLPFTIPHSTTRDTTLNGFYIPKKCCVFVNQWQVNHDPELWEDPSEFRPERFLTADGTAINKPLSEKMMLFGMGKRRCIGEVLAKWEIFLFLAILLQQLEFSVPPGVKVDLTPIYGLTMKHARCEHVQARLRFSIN
Sequence of Cytochrome P450 2D6 (Homo sapiens) (P10635 whole entry, looked up): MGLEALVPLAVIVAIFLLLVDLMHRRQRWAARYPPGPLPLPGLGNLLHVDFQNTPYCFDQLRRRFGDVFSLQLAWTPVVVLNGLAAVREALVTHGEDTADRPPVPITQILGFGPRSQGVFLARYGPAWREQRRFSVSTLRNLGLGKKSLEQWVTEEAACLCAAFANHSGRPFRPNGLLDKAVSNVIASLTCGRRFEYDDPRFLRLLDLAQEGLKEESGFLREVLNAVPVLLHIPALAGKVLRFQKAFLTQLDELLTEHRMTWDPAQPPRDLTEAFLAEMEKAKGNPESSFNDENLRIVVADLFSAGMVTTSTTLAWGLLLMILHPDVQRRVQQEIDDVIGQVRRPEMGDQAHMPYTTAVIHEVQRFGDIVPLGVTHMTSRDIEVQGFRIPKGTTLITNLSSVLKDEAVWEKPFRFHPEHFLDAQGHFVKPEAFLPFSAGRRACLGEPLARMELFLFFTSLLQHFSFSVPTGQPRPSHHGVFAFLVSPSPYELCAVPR
Sequence of Glucocorticoid receptor (Homo sapiens) (P04150 whole entry, looked up): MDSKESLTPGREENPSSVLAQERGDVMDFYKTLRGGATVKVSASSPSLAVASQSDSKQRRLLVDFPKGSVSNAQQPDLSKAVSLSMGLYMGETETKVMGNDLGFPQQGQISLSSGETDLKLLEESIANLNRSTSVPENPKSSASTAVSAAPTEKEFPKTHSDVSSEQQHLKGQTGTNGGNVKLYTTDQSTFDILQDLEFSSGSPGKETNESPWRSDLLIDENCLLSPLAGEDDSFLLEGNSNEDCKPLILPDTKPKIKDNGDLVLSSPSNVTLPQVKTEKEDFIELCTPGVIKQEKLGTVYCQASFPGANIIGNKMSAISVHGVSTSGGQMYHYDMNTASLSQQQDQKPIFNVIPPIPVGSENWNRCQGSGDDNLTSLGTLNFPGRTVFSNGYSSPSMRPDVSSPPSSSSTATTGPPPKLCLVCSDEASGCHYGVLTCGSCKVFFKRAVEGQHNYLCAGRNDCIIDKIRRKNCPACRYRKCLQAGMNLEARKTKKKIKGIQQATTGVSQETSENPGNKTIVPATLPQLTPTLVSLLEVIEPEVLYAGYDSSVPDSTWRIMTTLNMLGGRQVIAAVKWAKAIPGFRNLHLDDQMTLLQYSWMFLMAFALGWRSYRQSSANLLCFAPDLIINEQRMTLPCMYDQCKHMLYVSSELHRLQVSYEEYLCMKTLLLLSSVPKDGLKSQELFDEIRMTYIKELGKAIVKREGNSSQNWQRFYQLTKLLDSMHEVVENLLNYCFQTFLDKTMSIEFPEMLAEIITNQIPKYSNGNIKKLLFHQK
Sequence of Cytochrome P450 3A4 (Homo sapiens) (P08684 whole entry, looked up): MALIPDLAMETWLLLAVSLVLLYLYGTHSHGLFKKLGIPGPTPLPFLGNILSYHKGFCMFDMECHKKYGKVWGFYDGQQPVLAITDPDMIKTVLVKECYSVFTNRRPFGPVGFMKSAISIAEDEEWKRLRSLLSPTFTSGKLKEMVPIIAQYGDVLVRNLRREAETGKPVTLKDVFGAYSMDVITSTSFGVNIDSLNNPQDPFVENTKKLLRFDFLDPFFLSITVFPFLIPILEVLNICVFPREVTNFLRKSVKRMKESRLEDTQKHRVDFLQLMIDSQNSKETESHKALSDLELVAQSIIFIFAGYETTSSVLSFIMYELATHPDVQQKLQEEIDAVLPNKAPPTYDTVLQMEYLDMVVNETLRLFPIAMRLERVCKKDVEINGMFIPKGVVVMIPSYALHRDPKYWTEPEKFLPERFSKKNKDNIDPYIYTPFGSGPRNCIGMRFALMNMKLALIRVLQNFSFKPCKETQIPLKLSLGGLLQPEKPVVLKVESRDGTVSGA
Sequence of Cytochrome P450 2C9 (Homo sapiens) (P11712 whole entry, looked up): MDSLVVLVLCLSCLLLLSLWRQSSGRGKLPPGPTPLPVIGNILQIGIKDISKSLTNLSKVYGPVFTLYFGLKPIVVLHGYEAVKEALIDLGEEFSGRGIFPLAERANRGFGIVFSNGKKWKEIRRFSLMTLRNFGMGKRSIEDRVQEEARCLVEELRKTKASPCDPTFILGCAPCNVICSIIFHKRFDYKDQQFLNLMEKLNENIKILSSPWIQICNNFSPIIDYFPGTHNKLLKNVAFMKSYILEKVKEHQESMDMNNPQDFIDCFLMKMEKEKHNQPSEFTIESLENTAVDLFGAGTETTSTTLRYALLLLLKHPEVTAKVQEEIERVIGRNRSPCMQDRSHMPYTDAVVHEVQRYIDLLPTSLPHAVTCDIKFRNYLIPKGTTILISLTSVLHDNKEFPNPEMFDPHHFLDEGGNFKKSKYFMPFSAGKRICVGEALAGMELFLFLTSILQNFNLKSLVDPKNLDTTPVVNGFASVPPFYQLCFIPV

As to `NCCC(=O)O`, the Potency result in [1], in assay [4], in assay [5], in assay [7], in assay [8] and in assay [9] was “inactive” each time. In assay [10], the Potency result was “inactive”. The Potency in assay [2] and in [3] was > 46 µM (inactive) throughout. For the same compound, the activity change, negative = inhibition in assay [6] (at 57.5 µM (top of the series)) is -2.51% (inactive). In addition, the max response is -17.6% in [6] (setting [20]) and -21.9% in assay [6] (setting [21]).
As to `C[C@H](NC[C@H](O)CP(=O)(O)Cc1ccccc1)c1ccc(Cl)c(Cl)c1`, the Potency result in assay [1], in [4], in [5], in [7], in assay [8] and in assay [9] was “inactive” throughout. Further, the Potency entry in assay [10] was “inactive”. In addition, the Potency in assay [2] is > 46 µM (inactive); in [3], > 46 µM (inactive); in [11] it was 50.1 nM (active). Further, in assay [6] (at 57.5 µM (top of the series)), the activity change, negative = inhibition is 2.58% (inactive). Besides, the max response amounted to 0.952% in [6] (setting [20]) and 5.21% in assay [6] (setting [21]).
With `CCCCCCCCCCCCC/C=C\[C@@H](O)[C@H](CO)NC(C)=O`, the Potency in [1] was 20 µM (active); in assay [2], > 46 µM (inactive); in assay [3], > 46 µM (inactive); in [12], 3.16 µM (active). Further, the Potency entry in assay [4], in assay [5], in [8], in [9] and in assay [10] was “inactive” throughout. In addition, the activity change, negative = inhibition in [6] (at 57.5 µM (top of the series)) was -6.83% (inactive). Also, the values for the max response in assay [6] (setting [20]) and in assay [6] (setting [21]) were 9.95% and -0.444%, respectively.
As for `CNCC[C@H](Oc1ccccc1OC)c1ccccc1`, the activity change, negative = inhibition in assay [13] was 26.3% (inactive); in assay [6] (at 25.7 µM (top of the series)), -2.76% (inactive). Moreover, the Potency was 12.6 µM (active) and 10 µM (active) and 15.8 µM (active) in assay [1]; 5.01 µM (active) and 1.26 µM (active) in assay [11]. Besides, the activity, negative = inhibition in assay [14] (at 17.2 µM (top of the series)) is -0.439% (inactive); in assay [14] (at 38 µM (top of the series)) it was 4.82% (inactive). Further, the Potency entry in assay [4], in assay [5], in assay [15], in assay [16], in assay [17] and in [7] was “inactive” in each case. The Potency result in [8], in assay [9] and in assay [10] was “inactive” in each case. In addition, the result in assay [18] and in assay [19] was inactive. The max response in assay [6] (setting [20]) is -10.8%; in assay [6] (setting [21]), -15.9%.
On to `N[C@](CC1c2ccccc2Oc2ccccc21)(C(=O)O)[C@@H]1C[C@@H]1C(=O)O`, for which the Potency in assay [1] is 31.6 µM (active); in [2], > 46 µM (inactive); in [3], > 46 µM (inactive). The Potency entry in assay [4], in assay [5], in [7], in assay [8], in assay [9] and in assay [10] was “inactive” each time. The activity change, negative = inhibition in [6] (at 57.5 µM (top of the series)) was 5.89% (inactive). Moreover, the max response turned out to be 12.4% in [6] (setting [20]) and 20% in [6] (setting [21]).
Regarding `CCC(=O)O[C@H](CC(=O)O)C[N+](C)(C)C`, the Potency entry in assay [1], in [4], in assay [7], in assay [8], in [9] and in assay [10] was “inactive” each time. Moreover, the Potency in assay [2] and in [3] was > 46 µM (inactive) each time. For the same compound, the activity change, negative = inhibition in assay [6] (at 57.5 µM (top of the series)) is 3.1% (inactive). The figures for the max response in assay [6] (setting [20]) and in assay [6] (setting [21]) were -8.23% and -5.22%, respectively.
As for `C[C@H](C[C@H](N)C(=O)O)C(=O)O`, the Potency is 31.6 µM (active) in [1], > 46 µM (inactive) in assay [2] and > 46 µM (inactive) in assay [3]. In addition, the Potency result in assay [4], in [5], in assay [7], in assay [8], in [9] and in [10] was “inactive” throughout. For the same compound, in assay [6] (at 57.5 µM (top of the series)), the activity change, negative = inhibition was -1.92% (inactive). Also, the results for the max response in [6] (setting [20]) and in assay [6] (setting [21]) were -13.2% and -13.5%, respectively.
